# Screening results deposited in PubChem BioAssay by National Center for Advancing Translational Sciences (NCATS).
# TDP1 cell CPT = qHTS for Inhibitors of human tyrosyl-DNA phosphodiesterase 1 (TDP1): qHTS in cells in presence of CPT | chicken DT40 Tdp1-/-;hTDP1 cells + 20 nM CPT, ATP luminescence, 48 h | Potency, µM (series often up to 46.2 µM), inactives show at the top dose activity change, negative = growth inhibition, actives largely listed as inhibitors | 12% of 420,000 active; also: % is scaled to controls: 0 for no effect and ±100 for the full control effect; nearly all actives have a fitted effect of over 55% in size
#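 Cell growth measured by CellTiter-Glo luminescence after a minimum 48 h, 37 C compound exposure with 20 nM CPT in Tdp1-knockout DT40 cells stably expressing hTDP1, seeded 400/well; qHTS titration format.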
# HT1080 IDH1KD tx = qHTS for induction of synthetic lethality in tumor cells producing 2HG: qHTS for the HT-1080-IDH1KD cell line; HT-1080 IDH1 knockdown viability, ATP luminescence, 48 h; Potency, µM (doses to about 46.1 µM), for the others: top-dose activity, negative = toxicity, hits mostly cytotoxic; 2% of 360,000 active; AID 686971, 2013;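 also: 0% = DMSO wells and -100% = cell-free medium wells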
#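 IDH1KD HT-1080 cells, 750/well, RPMI + 5% FBS; compound pinned after 2 h settling; 48 h, 37 °C; CellTiter-Glo luminescence; % activity normalised to DMSO and no-cell wells; curves fitted, classed by r2 and efficacy.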
# HepG2 tox = qHTS for Inhibitors of TGF-b: Cytotox Counterscreen | HepG2 CAGA-GFP viability, ATP luminescence, 18 h | 0.76% of 410,000 active | Potency, µM (series often up to 46.1 µM), inactives show top-dose activity change, negative = cytotoxicity, most hits filed as cytotoxic
#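 HepG2 CAGA-GFP cells (1000/well, DMEM with 1% FBS) received compound, then TGF-beta at 500 pg/mL final, and were incubated 18 hours at 37 degrees C. Viability was read by CellTiter-Glo luminescence. Media-only wells were set as complete cell-killing and DMSO as no toxicity.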
# HT1080-NT tox = qHTS for induction of synthetic lethality in tumor cells producing 2HG: qHTS for the HT-1080-NT fibrosarcoma cell line; HT-1080-NT fibrosarcoma viability, CellTiter-Glo ATP luminescence, 48 h; Potency, µM (titrated, usually from 46.1 µM), for inactives: at the highest dose activity, negative = less viability, actives largely listed as cytotoxic; 1.6% of 360,000 active; AID 686970, 2013;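 also: NT is the 2HG producing partner of a matched IDH1 knockdown line; 0% = DMSO-treated cells and -100% = media-only wells without cells; nearly all actives have a fitted effect of over 55% in size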
#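 Toxicity toward the 2HG-producing NT line was scored as %Activity, normalised to DMSO and no-cell wells, from CellTiter-Glo luminescence after 48 hours' treatment.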
# TGFb inhibitor = qHTS for Inhibitors of TGF-b; HepG2 CAGA-GFP TGF-b/SMAD3 reporter, GFP fluorescence, 18 h; TGF-beta stimulated, 500 pg/mL final; Potency, µM (top dose mostly 46.1 µM), for the others: at the top dose activity, negative = inhibition, usual class: inhibitors; 1.2% of 410,000 active; also: % is scaled to controls: 0 for no effect and ±100 for the full control effect; nearly all actives have a fitted effect of over 65% in size
#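 First, reporter cells (HEPG2 CAGA-GFP) rested 2 h at 37 degrees C. Next, compounds were pinned in and TGF-beta added to 500 pg/mL final. After 18 h, GFP was imaged per cell and summed per well.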
# TDP1 cell noCPT = qHTS for Inhibitors of human tyrosyl-DNA phosphodiesterase 1 (TDP1): qHTS in cells in absence of CPT | Potency, µM (series often up to 46.2 µM), without a hit: top-dose activity change, negative = growth inhibition, hits mostly inhibitors | 15% of 420,000 active | DT40 Tdp1-/- hTDP1 cells, no CPT, ATP luminescence, 48 h; also: % is scaled to controls: 0 for no effect and ±100 for the full control effect; nearly all actives have a fitted effect of over 55% in size
#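 Stably hTDP1-transfected Tdp1-null chicken DT40 cells were treated with library compounds minus camptothecin and grown for at least 48 hr at 37 °C, after which cellular ATP was quantified by luminescence.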
# Starred values were filed as active, the others as inactive; ? = inconclusive; · = no result shown; [ ] = dose if it differs, or a comment. This is a sample that favours compounds with a hit; in the whole collection about 17% have one here. Calls follow the shape of the dose curve; as a rule, active = well fitted curve in the direction sought with a large enough effect; inconclusive = small, poorly fitted or top-dose-only effect, or another doubt; inactive = no such curve, though single readings can be large; an effect the other way counts as inactive or inconclusive. Potency is read from the fitted curve at half-maximal effect.
SMILES,TDP1 cell CPT,HT1080 IDH1KD tx,HepG2 tox,HT1080-NT tox,TGFb inhibitor,TDP1 cell noCPT
CCOC(=O)C1CCCN(C(=O)c2ccc(Cl)c(S(=O)(=O)N3CCc4ccccc43)c2)C1 (stereo unspecified),?,-18.9%,-0.4%,-5.6%,-3.1%,13µM*
COc1ccccc1-c1ccc2ncnc(Nc3ccccc3)c2c1,20.6µM*,·,·,·,·,-93.8%
COc1cccc(Nc2ncnc3ccc(Br)cc23)c1,?,-13.0%,-6.5%,-1.2%,-17.4%,20.6µM*
COc1cc(OC)cc(C(=O)NCCS(=O)(=O)N2CCN(Cc3ccccc3)CC2)c1,?,6.4%,-1.0%,2.9%,6.0%,?
CC(NC(=O)c1ccc2c(c1)CCN2S(=O)(=O)c1ccccc1)c1ccccc1 (stereo unspecified),?,·,8.0%,·,31.2%,?
CSc1nc2c([nH]c3ccccc32)c(=O)n1-c1ccc(C)cc1,-29.0%,·,-11.4%,·,-12.3%,-28.9%
Cc1ccnc(N2CCC(C(=O)Nc3ccc4c(c3)OCO4)CC2)n1,-18.0%,-2.2%,2.3%,10.5%,-9.9%,-19.5%
CCc1ccccc1OCCSc1nnc(-c2cc(OC)c(OC)c(OC)c2)o1,18.4µM*,·,-32.5%,·,?,18.4µM*
CNc1ncnc2ccc(-c3ccccc3OC)cc12,?,·,·,·,·,20.6µM*
Cc1c(OC(C)C(=O)NCCCn2ccnc2)ccc2c3c(c(=O)oc12)CCC3 (stereo unspecified),-24.3%,-7.3%,-13.2%,5.0%,1.2%,4.8%
COc1ccc(C(CCNCc2ccc(N(C)C)cc2)c2ccccc2)cc1 (stereo unspecified),20.6µM*,?,-185.9%,18.4µM*,?,20.6µM*
CCc1ccc2c(CN3CCC(C(=O)OC)CC3)cc(=O)oc2c1,-1.2%,-12.9%,-34.7%,-1.7%,22.8%,-28.5%
Cc1ccccc1NC(=O)c1sc2nc(-c3ccncc3)ccc2c1N,-88.4%,·,-39.4%,·,2.4%,16.4µM*
COc1ccc(C(=O)C(=O)N2CCC(c3ccccc3)CC2)cn1,?,-0.8%,·,18.7%,·,?
CCN1C(=O)[C@H]2[C@@H](c3ccc(-c4cccc(Cl)c4)cc3)N3CCCC[C@@]3(C(=O)OC)[C@H]2C1=O,?,-5.2%,-19.1%,-11.1%,?,?
COc1cc(NC(=O)c2cccs2)c(C(=O)OCC(=O)c2cc(C)n(-c3ccccc3)c2C)cc1OC,?,20.0%,3.4%,23.7%,?,20.6µM*
Cc1c(C(=O)Nc2ccc(F)cc2F)oc2ccc3c(c12)C(=O)CC(C)(C)O3,-28.4%,·,-5.2%,·,19.1%,-9.6%
Cc1ccc(NC(=O)c2sccc2-n2cccc2)c(C)c1,20.6µM*,24.6%,-14.7%,20.5%,-0.6%,?
CCOC(=O)N1CCc2c(sc3c2c(=O)n(Cc2ccccc2)c(=O)n3Cc2cccc(C)c2)C1,13µM*,-14.9%,-4.4%,-3.6%,0.9%,13µM*
Cc1nc2ccccn2c1C(=O)Nc1ccc(Cl)cc1,-23.0%,-15.8%,-45.4%,-1.9%,0.0%,?
CCOC(=O)N1CCN(Cc2nc(N)nc(Nc3ccc(Cl)cc3)n2)CC1,-13.3%,-8.3%,-6.9%,-5.7%,-1.1%,?
CCOCCCNC(=O)c1ccc(CN2CCc3ccccc3C2)cc1,?,-0.8%,-16.4%,2.1%,-15.1%,?
CCC(CC)c1nnc(NC(=O)c2ccc3ccccc3n2)s1,?,-23.4%,-24.4%,-17.5%,11.5%,11.2µM*
Cc1ccc(C(c2nnnn2CCc2ccccc2)N2CCSCC2)cc1 (stereo unspecified),16.4µM*,0.3%,1.5%,-0.7%,6.1%,?
CCOC(=O)c1sc(NC(=O)CN2C(=O)NC3(CCC(C)CC3)C2=O)c(C(=O)OCC)c1C (stereo unspecified),-55.8%,4.0%,-0.4%,19.9%,-11.3%,-58.0%
SMILES,TDP1 cell CPT,HT1080 IDH1KD tx,HepG2 tox,HT1080-NT tox,TGFb inhibitor,TDP1 cell noCPT
NC(=O)CNC(=O)[C@@H]1CC2(CC(c3ccc(Cl)cc3)=NO2)CN1C(=O)c1ccccc1 (stereo partly specified),-1.9%,8.1%,-6.6%,16.5%,-3.5%,-3.9%
OCCN(CCO)c1ncnc2c1sc1nc(N3CCOCC3)c3c(c12)CCCC3,16.4µM*,-14.4%,-12.7%,-18.1%,-10.6%,18.4µM*
CCOC(=O)c1sc(SCC(=O)Nc2ccc(N(C)C)cc2)nc1N,-6.3%,?,-34.9%,-0.9%,-11.7%,-22.0%
Cc1c(C)n2c3c(cccc13)CC2,0.4%,12.3%,-4.2%,2.0%,-10.1%,-4.7%
COc1cccc2oc(-c3ccc(O)cc3)cc(=O)c12,2.2%,·,·,·,·,-23.5%
CCCc1nc(SCc2cc(=O)c3ccc(C)c(C)c3[nH]2)n[nH]1,?,·,0.1%,·,-2.2%,?
COc1ccc(C(C)=O)cc1CC(=O)NC1CCCCCC1,-19.4%,3.9%,5.4%,5.2%,-3.7%,-22.5%
COC(=O)N1CCC2(CC1)CN(c1cccc(-c3ccccc3)c1)C2,-29.8%,·,·,·,·,18.4µM*
Cc1ccc(-c2nnc(Nc3cccc(Cl)c3)c3ccccc23)cc1S(=O)(=O)NCC1CCCO1 (stereo unspecified),23.1µM*,·,-18.6%,·,-23.4%,4.11µM*
C#CCOCCOCCOCCNc1nc(N2CCN(C(=O)CCCCCCCCCCNC(=O)Cn3cc(C[C@@H](C)O)nn3)CC2)nc(N2CCN(C(=O)CCCCCCCCCCNC(=O)[C@H](CCCCN)n3cc(C[C@@H](C)CC)nn3)CC2)n1,16.4µM*,20.6µM*,12.6µM*,?,?,20.6µM*
COc1ccc(OC)c(CC(=O)Nc2ccc3c(c2)c(=O)n(C)n3Cc2cccc(C(F)(F)F)c2)c1,29.1µM*,-6.5%,-26.7%,-9.2%,-11.5%,?
CCOc1ccc(CN2C(=O)c3ccccc3Sc3ccc(C(=O)NCCc4ccccc4)cc32)cc1,-28.3%,·,-7.5%,·,0.0%,?
Nc1nc2ccc([N+](=O)[O-])c(N)c2s1,?,-11.6%,-10.8%,-10.0%,-2.6%,?
